Experimental data from PubChem BioAssay AID1159580 (chemical genetic matrix, 2015).
Several values for one entry are separate records, joined by “and”; a condition that tells them apart may be missing. Equal values may be shown once. The whole screen tested about 5,500 compounds, of which about 2,000 (36%) were called active. Another 18% or so got no clear call; they are omitted. No stated cut-off is given here; in the data, active means normalized growth mostly below about 0.91 (no sharp cut-off); inconclusive means no clear call, values can overlap the other calls; inactive means mostly above about 0.92. Some of the results follow.

Test: chemical genetic growth profiling, strain panel (AID 1159580);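 further: tested at 20 µM; growth read once vehicle control cultures reached saturation at 30 °C; 1 = growth at the plate median or of vehicle wells; lower values mean less growth of the strain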
Conditions: S. cerevisiae deletion strains, growth OD

Measured: normalized growth

O=C1N=C(O)CN1/N=C\c1ccc(-c2ccc([N+](=O)[O-])cc2)o1
inactive: locus YAL013W, strain DEP1, active compounds read low 1.01 and 0.985 | locus YAL021C, strain ccr4, active compounds read low 0.948 | locus YAL026C, strain drs2, active compounds read low 0.981 | locus YAL030W, strain snc1, active compounds read low 0.986 | locus YAL040C, strain CLN3, active compounds read low 1.03 | locus YBL061C, strain skt5, active compounds read low 1 | locus YBR009C, strain hhf1, active compounds read low 1 | locus YBR021W, strain FUR4, active compounds read low 1.03 | locus YBR023C, strain chs3, active compounds read low 0.998 | locus YBR171W, strain sec66, active compounds read low 0.98 | locus YBR229C, strain ROT2, active compounds read low 1.01 | locus YBR231C, strain swc5, active compounds read low 0.971 | locus YBR279W, strain paf1, active compounds read low 0.974 | locus YCL011C, strain gbp2, active compounds read low 0.989 | locus YCL016C, strain dcc1, active compounds read low 0.985 | locus YCL029C, strain bik1, active compounds read low 1.04 | locus YCL061C, strain MRC1 (second series), active compounds read low 1.01 | locus YCL061C, strain MRC1, active compounds read low 0.987 | locus YCL069W, strain vba3, active compounds read low 0.974 | locus YCR088W, strain abp1, active compounds read low 0.973 | locus YDL005C, strain med2, active compounds read low 0.973 | locus YDL035C, strain GPR1, active compounds read low 1.03 | locus YDL040C, strain nat1, active compounds read low 0.978 | locus YDL074C, strain BRE1, active compounds read low 1.04 | locus YDL101C, strain DUN1, active compounds read low 1.01 | locus YDL134C, strain PPH21, active compounds read low 1.02 | locus YDL185W, strain tfp1, active compounds read low 1.04 | locus YDL192W, strain arf1, active compounds read low 1.03 | locus YDR001C, strain nth1, active compounds read low 0.977 | locus YDR069C, strain doa4, active compounds read low 0.987 | locus YDR101C, strain arx1, active compounds read low 1.02 | locus YDR137W, strain rgp1, active compounds read low 0.918 | locus YDR150W, strain NUM1, active compounds read low 1.03 and 1 | locus YDR159W, strain sac3, active compounds read low 0.966 | locus YDR162C, strain NBP2, active compounds read low 1.02 | locus YDR195W, strain ref2 0.988 | locus YDR297W, strain sur2, active compounds read low 0.984 | locus YDR318W, strain mcm21, active compounds read low 1.02 | locus YDR334W, strain swr1, active compounds read low 0.949 | locus YDR335W, strain msn5, active compounds read low 0.985 | locus YDR363W, strain ESC2, active compounds read low 0.996 | locus YDR388W, active compounds read low 1.03 | locus YDR392W, strain spt3, active compounds read low 0.942 | locus YDR502C, strain sam2, active compounds read low 1.01 | locus YEL003W, strain gim4, active compounds read low 0.986 | locus YEL037C, strain rad23, active compounds read low 0.974 | locus YEL061C, strain CIN8 (second series), active compounds read low 0.97 | locus YEL061C, strain CIN8, active compounds read low 1.02 | locus YER002W, strain NOP16, active compounds read low 1 | locus YER015W, strain faa2, active compounds read low 0.968 | locus YER016W, strain bim1, active compounds read low 0.99 | locus YER110C, active compounds read low 1.03 | locus YER111C, strain swi4, active compounds read low 0.968 | locus YER155C, strain BEM2 (second series), active compounds read low 0.955 | locus YER155C, strain BEM2, active compounds read low 1.01 | locus YER167W, strain BCK2, active compounds read low 1.03 | locus YFR010W, strain ubp6, active compounds read low 0.984 | locus YGL078C, strain dbp3, active compounds read low 1.04 | locus YGL086W, strain mad1, active compounds read low 1.02 | locus YGL167C, strain pmr1, active compounds read low 0.994 | locus YGL173C, strain kem1, active compounds read low 0.99 | locus YGL227W, strain vid30, active compounds read low 0.986 | locus YGL240W, strain doc1, active compounds read low 0.977 | locus YGL248W, strain PDE1, active compounds read low 1.02 | locus YGL253W, strain hxk2, active compounds read low 0.987 | locus YGR078C, strain PAC10, active compounds read low 1.02 and 1.01 | locus YGR135W, strain pre9, active compounds read low 1.02 | locus YGR229C, strain SMI1, active compounds read low 0.997 | locus YGR252W, strain gcn5, active compounds read low 0.983 | locus YHR013C, strain ard1, active compounds read low 0.992 | locus YHR027C, strain rpn1, active compounds read low 0.992 | locus YHR030C, strain SLT2, active compounds read low 1.02 and 1.01 | locus YHR079C, strain IRE1 (second series), active compounds read low 1.02 | locus YHR079C, strain IRE1, active compounds read low 1.02 | locus YHR094C, strain hxt1, active compounds read low 1.03 | locus YHR129C, strain ARP1, active compounds read low 1.02 | locus YHR142W, strain chs7, active compounds read low 0.986 | locus YHR200W, strain rpn10, active compounds read low 1.02 | locus YIL066C, strain RNR3, active compounds read low 1.02 | locus YIL073C, strain SPO22, active compounds read low 1.06 | locus YIL125W, strain kgd1, active compounds read low 1.03 | locus YIR030C, strain dcg1, active compounds read low 1.03 | locus YJL092W, strain hpr5, active compounds read low 0.979 | locus YJL095W, strain BCK1 (second series), active compounds read low 0.993 | locus YJL095W, strain BCK1, active compounds read low 1.03 and 1.01 | locus YJL115W, strain asf1, active compounds read low 0.976 | locus YJL129C, strain trk1, active compounds read low 0.912 | locus YJL134W, strain LCB3, active compounds read low 1.01 | locus YJL154C, strain vps35, active compounds read low 0.968 | locus YJL164C, strain tpk1, active compounds read low 1.01 | locus YJL166W, strain qcr8, active compounds read low 0.978 | locus YJL168C, strain set2, active compounds read low 1.02 | locus YJL187C, strain SWE1 (second series), active compounds read low 1.02 | locus YJL187C, strain SWE1, active compounds read low 0.986 | locus YJR043C, strain POL32, active compounds read low 1.04 | locus YJR066W, strain TOR1, active compounds read low 0.944
